Screens: PubChem, The Scripps Research Institute Molecular Screening Center
AHR act = AHR activators, primary screen, cell-based, luminescence, luciferase reporter, human; AID 2796, 2010; 2.5% of 320,000 active; activation, % at 5 µM; AHR-responsive luciferase reporter cells; Aryl hydrocarbon receptor (Homo sapiens), P35869; in the data active = activation above about 47%;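 also: 0% = vehicle wells and 100% = reference agonist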
hcDAF12 agonist = H. contortus DAF-12 nuclear receptor activators, primary screen, cell-based, luminescence, HEK293, lit1-tk-luc reporter; 1.4% of 370,000 active; activation, % at 6.8 µM; AID 652067, 2013; HEK293 hcDAF-12 lit1-tk-luc reporter; 0% DMSO, 100% Δ7-dafachronic acid;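 active = activation above the mean of all tested compounds plus 3 SD, cut at about 5.5% in these data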;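 also: 100% = response to 3 µM Δ7-dafachronic acid high control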
hgDAF-12 ag = H. glycines DAF-12 receptor agonists, primary screen, cell-based, luminescence, HEK293, GAL4 fusion, UAS-luciferase; 1.8% of 370,000 active; HEK293 GAL4-hgDAF12 UAS-luciferase reporter, agonist luminescence; normalized to butyrate control; Nuclear hormone receptor DAF-12 (Heterodera glycines), GAL4 fusion; activation, % at 6.8 µM; AID 687014, 2013;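 active = activation above a cutoff set at the mean of all screened compounds plus 3 SD, cut at about 10% in these data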;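 also: 0% = DMSO wells and 100% = sodium butyrate wells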
DAX1 inh-1 = DAX1 (NR0B1) inhibitors on StAR promoter, primary screen, cell-based, luminescence, SF-1 (NR5A1), full-length DAX-1; HEK293T StAR-luciferase reporter, SF-1/DAX-1 repression relief; inhibition, % at 6.8 µM; 1.1% of 370,000 active; AID 652010, 2013;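 active = inhibition above the mean over all tested compounds plus 3 SD, cut at about 3.6% in these data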;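 also: 0% = DAX-1 cells with DMSO and 100% = cells lacking DAX-1 with DMSO; higher inhibition means more luminescence from relief of DAX-1 repression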
ssDAF12 agonist = S. stercoralis DAF-12 nuclear receptor activators, primary screen, cell-based, luminescence, HEK293, GRIP1 co-expression, lit1-tk-luc; Nuclear hormone receptor DAF-12 (Strongyloides stercoralis); HEK293 ssDAF-12/GRIP1 lit1-tk-luc reporter; % of 3 µM dafachronic acid response; activation, % at 6.8 µM; 1% of 370,000 active; AID 652126, 2013;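 active = activation above the mean over all tested compounds plus 3 SD, cut at about 0.9% in these data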;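 also: 0% = DMSO-only wells and 100% = 3 µM delta7-dafachronic acid wells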
DAX1 inh-2 = DAX1 (NR0B1) inhibitors, primary screen, cell-based, HEK293, Gal4-DAX1, luciferase luminescence. AID 504766, 2011. 0.99% of 340,000 active. Nuclear receptor subfamily 0 group B member 1 (Homo sapiens), P51843. inhibition, % at 6.75 µM. HEK293 Gal4-DAX1 luciferase reporter;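 active = inhibition above the mean over all tested compounds plus 3 SD, cut at about 4.2% in these data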;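 also: 0% = DAX1-transfected cells with DMSO and 100% = empty-vector control cells with DMSO; inhibition shows as a rise in luminescence from relieved DAX1 repression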
hgDAF12 conf = H. glycines DAF-12 receptor agonists, confirmation, cell-based, luminescence, HEK293, GAL4-LBD fusion. shares compounds with hgDAF-12 ag. HEK293 GAL4-hgDAF12 luciferase reporter, agonist mode; percent of butyrate response. activation, % at 6.8 µM. 80% of 3,300 active;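 active = mean activation over triplicate wells above the hit cutoff derived from the earlier primary screen, cut at about 11% in these data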;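 also: 0% = DMSO low control and 100% = 2 mM sodium butyrate high control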
LXR ag 2 = LXR agonists, Gal4 luciferase reporter, confirmation, counter-screen for hgDAF-12 agonist project, cell-based, luminescence, HEK293, H. glycines campaign; shares compounds with hgDAF-12 ag; 24 h; activation, % at 6.8 µM; 3,300 tested, under 10 active;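 active = mean activation of the triplicate above a set limit carried over from the primary screen, none filed active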
The depositor's hits bear a star; x = not tested or not shown. The list is not random: actives were taken first. Their share in the collection is about 5.7%.

SMILES	AHR act	hcDAF12 agonist	hgDAF-12 ag	DAX1 inh-1	ssDAF12 agonist	DAX1 inh-2	hgDAF12 conf	LXR ag 2
Cc1ccc2nc(-c3ccc(NS(=O)(=O)c4c(C)n(C)c(=O)n(C)c4=O)cc3)sc2c1	18	5	20*	3	0	6.3*	17*	1
Cc1csc2nc(CSc3nc4ccccc4o3)cn12	12	0	13*	1	0	1	8	0
NC1=NC(=Nc2cccc(Cl)c2)c2ccccc21	2	-2	-3	-1	-1	1	x	x
O=C(COC(=O)c1c[nH]c2ccccc12)Nc1ccc(F)cc1	14	-1	0	-1	-1	1	x	x
Fc1cccc(F)c1/C=N/NC(=S)Nc1cccnc1	43	0	2	0	-1	0	x	x
CC(CNCCCn1ccc(NC(=O)OCc2ccccc2)nc1=O)c1ccccc1 (configuration not stated)	x	-2	0	2	-1	-1	x	x
Nc1ccn([C@@H]2O[C@H](C(=O)N[C@H](Cc3ccccc3)C(=O)NCC(=O)N3CCOCC3)[C@@H](O)[C@H]2O)c(=O)n1	x	0	1	2	-1	x	x	x
Cc1cc(NC(=O)CSc2nc3c(cc2C#N)CCC3)no1	-4	4	13*	3	-1	4.7*	15*	1
COC(=O)/C=C1\N/C(=N\c2nc(C)cc(C)n2)N(c2ccc(C)cc2)C1=O	5	0	-4	0	-2	-1	x	x
O=C(CSc1nnc(NC2CCCCC2)s1)Nc1ccc2c(c1)C(=O)c1ccccc1C2=O	11	4	14*	3	0	12*	14*	0
COc1ccc(/C=C/C(=O)c2ccc3c(c2)OCO3)c(OC)c1	12	4	24*	3	0	3	17*	1
CCCC(=O)Nc1ccc(NC(=O)c2ccccn2)cn1	7	3	13*	2	1.2*	2	9	0
COc1ccc(NC(=O)CSC2CCCCC2)cc1	0	4	23*	1	0	3	15*	0
Cc1ccc(C2CC(c3cccc(Cl)c3)n3nc(N)nc3N2)cc1 (configuration not stated)	1	2	6	-1	-1	0	x	x
CC(=O)Nc1ccc(C2=NN(CC#N)C(=O)SC2)cc1	2	-1	0	-1	0	-1	x	x
Cc1ccc(C(C)(C)NC(=O)C2CCC(=O)N(C3CCCCCC3)C2)cc1 (configuration not stated)	7	6.0*	13*	3	0	1	14*	0
COc1ccc(CCC(=O)N2CCN(S(=O)(=O)c3ccc4ccccc4c3)CC2)cc1	2	-3	0	-1	-1	-1	x	x
CN(C)CCCNC(=S)N(CCCO)Cc1cc2cc3c(cc2[nH]c1=O)OCO3	3	5	16*	1	0	0	0	0
CC(C)=CCC/C(C)=C/CNC(=O)C[C@H]1C[C@H](C(=O)N2CCOCC2)[C@@]2(CCC3CCCC3)c3[nH]c4cc(-c5ccco5)ccc4c3CCN2C1=O	x	-1	-5	1	-1	0	x	x
Cc1ccc(N=Nc2ccc(O)cc2)c(Br)c1	10	5	15*	3	1	2	16*	1
COc1ccc(-c2[nH]ncc2-c2nc(C)cs2)c(O)c1	4	-1	2	0	-1	0	x	x
CCOc1ccccc1OCCN1CCCC1	-2	1	2	0	-1	0	x	x
CCOC(=O)c1cnc(SCCc2ccccc2)nc1N	0	5	16*	4.5*	1.4*	3	20*	1
CCC(C)(C)NC(=O)CN(C(=O)CNS(=O)(=O)c1ccccc1)c1ccc2c(c1)OCCO2	-1	1	1	0	-1	1	x	x
O=c1[nH]c2ccccc2nc1/C=C/c1ccc(F)cc1	74*	4	16*	2	-1	2	11*	0
SMILES	AHR act	hcDAF12 agonist	hgDAF-12 ag	DAX1 inh-1	ssDAF12 agonist	DAX1 inh-2	hgDAF12 conf	LXR ag 2
CS/C(=N\S(=O)(=O)c1ccccc1)c1ccccc1	-2	1	0	0	-2	1	x	x
CCCCCN(C(=O)CCC(=O)OCC(=O)N(C)C1CCCCC1)c1c(N)n(CCCC)c(=O)[nH]c1=O	-2	-1	14*	1	-1	-1	-2	0
COc1ccc2[nH]c(=O)c(CNc3cc(C)ccc3C)cc2c1	15	3	3	0	-1	2	x	x
CCC(C(=O)OCC(=O)Nc1ccc(F)cc1)c1ccccc1 (configuration not stated)	0	-2	-1	-1	-1	0	x	x
O=C(Nc1ccn(Cc2ccccc2)n1)c1ccc(F)cc1	12	4	17*	0	1	-1	13*	0
Cn1cc(SCC(=O)Nc2nccs2)c2ccccc21	16	2	20*	4.4*	0	3	14*	0
COc1cc(/C=C/c2ccc3cccc(O)c3n2)cc(Cl)c1OC	0	2	14*	0	0	1	17*	1
COc1ccc(Nc2nc(N)nc(CSc3nccn3C)n2)cc1	34	3	21*	3	0	1	13*	0
Cc1scc(C(=O)N/N=C/c2ccsc2)c1C	10	2	18*	3	1.1*	2	17*	0
Cc1nn(-c2ccccc2)c(Cl)c1/C=N/NC(=O)OC(C)(C)C	1	-3	0	0	0	0	x	x
O=C(O)c1cc(-c2cccs2)[nH]n1	0	0	15*	0	0	1	1	0
O=C(Nc1cccc(-c2nc3cccnc3s2)c1)c1cccnc1Cl	45	0	1	0	-2	0	x	x
O=C(c1ccc(F)cc1Cl)N(Cc1ccccn1)CC1CCCO1 (configuration not stated)	x	-2	31*	0	-1	x	1	0
Cc1ccc2nc(-c3ccc(O)cc3)c(Nc3ccc4c(c3)OCCO4)n2c1	3	4	17*	2	0	0	0	0
Cn1c(=O)c2c(SCC(=O)NCCc3ccccc3)nc(C3CC3)nc2n(C)c1=O	1	x	x	x	x	x	x	x
